The results in this text go back to PubChem BioAssay (EPA / NIEHS).

For experiment [1], the target named is Estrogen-related receptor gamma (Homo sapiens) (UniProt P62508). The experiment is described as follows: ATG_ERRg_TRANS: Attagene TRANS-FACTORIAL HepG2 Assay for human Estrogen-Related Receptor gamma (ERRg) (AID 2282977; active = hit-call score of the fitted dose curve at least 0.9, where 1 is the maximum;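 also: hits increase reporter signal over DMSO so potencies reflect activators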). Particulars: HepG2 Attagene TRANS reporter, ERRg transactivation. The essentials: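 Induction of reporter transcripts through a chimeric NR-Gal4 protein is quantified in transfected human HepG2 liver cells after 24 h chemical exposure, using RT-PCR with capillary electrophoresis detection and DMSO as baseline.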

The target in experiment [2] is Glucocorticoid receptor (Homo sapiens) (UniProt P04150). The experiment is described as follows: ATG_GR_TRANS: Attagene TRANS-FACTORIAL HepG2 Assay for human Glucocorticoid Receptor (GR) (AID 2282978; active = hit-call score of the fitted dose curve at least 0.9, where 1 is the maximum;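 also: activators score as hits since higher reporter transcript over DMSO is fitted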). Particulars: HepG2 Attagene TRANS GR reporter, mRNA transcription. The essentials:
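Reporter transcript levels, detected by fluorescence after RT-PCR and capillary electrophoresis, served as the endpoint. HepG2 cells bearing transfected GAL4-UAS reporters responsive to NR-GAL4 chimeras were incubated with compound 24 h; DMSO defined baseline.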

Experiment [3] concerns the target Bile acid receptor (Homo sapiens) (UniProt Q96RI1). The experiment is described as follows: ATG_FXR_TRANS: Attagene TRANS-FACTORIAL HepG2 Assay for Farnesoid X Receptor (FXR) (AID 2282979; active = hit-call score of the fitted dose curve at least 0.9, where 1 is the maximum;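 also: hits raise reporter mRNA above DMSO so AC50 marks FXR activation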). The settings on record: HepG2 Attagene TRANS FXR-GAL4 reporter transcription. A digest of the protocol: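 Read-out: fluorescent reporter transcripts quantified by capillary electrophoresis after RT-PCR of total RNA. Source cells were HepG2 transiently carrying chimeric NR-GAL4 plus GAL4-UAS reporter units, dosed 24 h. Activity fitted upward relative to DMSO baseline.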

A short description of experiment [4]: ATG_M_06_TRANS: Attagene TRANS-FACTORIAL HepG2 Assay for M06 Transcription Factor (Internal Marker) (AID 2282983; active = hit-call score of the fitted dose curve at least 0.9, where 1 is the maximum). The settings on record: HepG2 Attagene TRANS M06 internal marker reporter. A digest of the protocol:
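Read-out: fluorescent reporter cDNA fragments resolved by capillary electrophoresis after RT-PCR and HpaI cut. Source cells were HepG2 carrying transfected multi-reporter GAL4 constructs, dosed 24 h. Increase over DMSO control analysed.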

The target of experiment [5] is Transcriptional activator Myb (Homo sapiens) (UniProt P10242). The experiment is described as follows: ATG_Myb_CIS: Attagene CIS-FACTORIAL HepG2 Assay for human Myeloblastosis (Myb) Proto-Oncogene Transcription Factor (AID 2282986). Particulars: HepG2 Attagene CIS-FACTORIAL Myb reporter transcription; actives raise or lower the signal. A digest of the protocol: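 Transiently transfected HepG2 cells, treated 24 h. Reporter mRNA quantified by RT-PCR/capillary electrophoresis; bidirectional fit relative to DMSO.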

Experiment [6] addresses Nuclear respiratory factor 1 (Homo sapiens) (UniProt Q16656). Kind of experiment: ATG_NRF1_CIS: Attagene CIS-FACTORIAL HepG2 Assay for human Nuclear Respiratory Factor 1 (NRF1) Orphan Gene (AID 2282987). The settings on record: HepG2 NRF1 cis-element reporter, Attagene multiplex; actives raise or lower the signal. A digest of the protocol: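 Cells (HepG2, transient MRTU transfection) are exposed to compound for 24 h, then RNA isolated and reporter mRNA amplified and fluorescently labelled. Fragments are separated by capillary electrophoresis; signal change is fitted bidirectionally relative to DMSO.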

Experiment [7] can be described thus: ATG_NFI_CIS: Attagene CIS-FACTORIAL HepG2 Assay for human Nuclear Factor I (NFI) (AID 2282989). Particulars: HepG2 cis-regulatory reporter, NFI response element transcription; actives raise or lower the signal. A digest of the protocol: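 After transient transfection of HepG2 with cis-promoter reporter constructs and 24 h dosing, RNA is reverse-transcribed, amplified, 6-FAM end-labelled and HpaI-digested before capillary analysis. Bidirectional curve fitting against DMSO.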

Experiment [8] has as its target Myc proto-oncogene protein (Homo sapiens) (UniProt P01106). Kind of experiment: ATG_Myc_CIS: Attagene CIS-FACTORIAL HepG2 Assay for human Myelocytomatosis (Myc) Proto-Oncogene Transcription Factor (AID 2282990). Particulars: HepG2, Attagene cis-reporter transcription factor activity; actives raise or lower the signal. A digest of the protocol:
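DMSO-normalised, bidirectionally fitted reporter mRNA signal. HepG2 cells transfected with cis reporter constructs, treated 24 h; transcripts detected by RT-PCR, 6-FAM primer extension and CE.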

Experiment [9] in a line: ATG_NF_kB_CIS: Attagene CIS-FACTORIAL HepG2 Assay for human Nuclear Factor Kappa B (NF-kB) (AID 2282991). The settings on record: HepG2 Attagene cis-factorial NF-kB reporter mRNA; actives raise or lower the signal. The essentials: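 Measures mRNA induction of an NF-kB-responsive cis-element reporter in HepG2 cells transfected with multiple reporter units, sampled 24 h post-dosing; quantified by fluorescence after RT-PCR and capillary electrophoresis, fitted for activation or inhibition against DMSO.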

Experiment [10] is described as follows: ATG_NRF2_ARE_CIS: Attagene CIS-FACTORIAL HepG2 Assay for human Nuclear Factor Erythroid 2 Related Factor 2 (NFR2) response to Antioxidant Response Elements (ARE) (AID 2282992). Particulars: HepG2 Attagene ARE/NRF2 reporter, transcription factor activity; actives raise or lower the signal. A digest of the protocol:
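Fluorescence intensity of reporter-specific cDNA fragments, separated by capillary electrophoresis, reflects mRNA induction in transfected HepG2 cells at 24 h. Activity is fitted bidirectionally, DMSO serving as baseline.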

The nature of experiment [11]: ATG_Oct_MLP_CIS: Attagene CIS-FACTORIAL HepG2 Assay for human Octamer-Binding Transcription Factor (Oct) (AID 2282993). Particulars: HepG2 Attagene cis-factorial Oct reporter, mRNA; actives raise or lower the signal. A digest of the protocol: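 Cells of the HepG2 line express promoter-controlled reporter sequences whose mRNA levels, after 24 h treatment, are measured by RT-PCR and capillary electrophoresis. Increases and decreases are scored relative to DMSO.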

Experiment [12] deals with Cellular tumor antigen p53 (Homo sapiens) (UniProt P04637). The experiment is described as follows: ATG_p53_CIS: Attagene CIS-FACTORIAL HepG2 Assay for human p53 Transcription Factor (AID 2282994). Particulars: HepG2 p53 cis-element reporter, Attagene mRNA; actives raise or lower the signal. A digest of the protocol: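 Transiently transfected HepG2 (multiple cis reporter transcription units); exposure 24 h; reporter RNA via RT-PCR, 6-FAM extension, 2 h HpaI digest at 37 C, CE detection; DMSO baseline.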

Experiment [13] in a line: BSK_3C_uPAR: BioMAP Diversity Plus: 3C Assay for Urokinase-type plasminogen activator receptor (uPAR) Biomarker Activity (AID 2282998). Particulars: BioMAP 3C HUVEC, uPAR biomarker ELISA; actives raise or lower the signal. The essentials: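 Endothelial primary cells of human umbilical vein origin received test chemical; 24 h later uPAR was assayed by ELISA. Fitting was bidirectional, DMSO as negative control.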
Background: In an ELISA, binding on a coated surface is turned into a signal by an enzyme label.

The nature of experiment [14]: BSK_3C_VCAM1: BioMAP Diversity Plus: 3C Assay for Vascular cell adhesion molecule 1 (VCAM1) Biomarker Activity (AID 2282999). Particulars: BioMAP 3C HUVEC, VCAM1 ELISA, cytokine-stimulated; actives raise or lower the signal. The essentials:
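Vascular primary endothelium (human umbilical vein) was exposed to chemicals and assayed 24 h later. VCAM-1 levels came from ELISA, with DMSO serving as baseline for bidirectional fitting.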

For experiment [15], the target named is Oxysterols receptor LXR-alpha (Homo sapiens) (UniProt Q13133). Kind of experiment: ATG_LXRa_TRANS: Attagene TRANS-FACTORIAL HepG2 Assay for human Liver X Receptor alpha (LXRa) (AID 2282980; active = hit-call score of the fitted dose curve at least 0.9, where 1 is the maximum). The settings on record: HepG2 Attagene TRANS reporter, LXRa transactivation. A digest of the protocol:
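Read-out: reporter transcript levels by RT-PCR plus capillary electrophoresis, fluorescence intensity. Transiently transfected HepG2, exogenous NR-GAL4 chimera, GAL4-UAS reporters; 24 h compound exposure. Activity = increase over DMSO negative control.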

Experiment [16] concerns the target Oxysterols receptor LXR-beta (Homo sapiens) (UniProt P55055). The experiment is described as follows: ATG_LXRb_TRANS: Attagene TRANS-FACTORIAL HepG2 Assay for human Liver X Receptor beta (LXRb) (AID 2282981; active = hit-call score of the fitted dose curve at least 0.9, where 1 is the maximum). The settings on record: HepG2 Attagene TRANS GAL4-LXRb reporter, mRNA. The essentials:
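Measures induction of a Gal4-driven reporter transcript in HepG2 cells expressing an exogenous LXRb-Gal4 fusion. Cells are exposed to compound for 24 h before RNA isolation and RT-PCR with capillary electrophoresis detection.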

Experiment [17] deals with Nuclear receptor subfamily 4 group A member 2 (Homo sapiens) (UniProt P43354). The experiment is described as follows: ATG_NURR1_TRANS: Attagene TRANS-FACTORIAL HepG2 Assay for human Nuclear Receptor Related Protein 1 (NURR1) (AID 2282985; active = hit-call score of the fitted dose curve at least 0.9, where 1 is the maximum). Particulars: HepG2 Attagene TRANS reporter, mRNA readout. A digest of the protocol:
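Chimeric NR-Gal4 fusion activity measured in HepG2 after 24 h treatment. Reporter transcripts detected by RT-PCR and capillary electrophoresis fluorescence; positive-direction curve fitting against DMSO.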

Experiment [18] in a line: ATG_M_32_TRANS: Attagene TRANS-FACTORIAL HepG2 Assay for M32 Transcription Factor (Internal Marker) (AID 2282984; active = hit-call score of the fitted dose curve at least 0.9, where 1 is the maximum;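 also: transcript level of a background control reporter unit measured by RT-PCR and capillary electrophoresis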). The settings on record: HepG2 Attagene TRANS M32 internal marker reporter. The essentials: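 After 24 h dosing of transfected HepG2 cells, total RNA was reverse-transcribed, reporter sequences PCR-amplified, 6-FAM labelled by primer extension and HpaI-digested before capillary electrophoresis. Signal increase over DMSO was fitted.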

Experiment [19] in a line: ATG_GAL4_TRANS: Attagene TRANS-FACTORIAL HepG2 Assay for GAL4 (Internal Marker) (AID 2282976; active = hit-call score of the fitted dose curve at least 0.9, where 1 is the maximum). The settings on record: HepG2 Attagene TRANS GAL4 internal marker reporter. The essentials: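 RT-PCR/capillary electrophoresis readout of reporter mRNA. HepG2, transient MRTU transfection (GAL4-UAS reporters), 24 h compound exposure. Background-control endpoint, positive direction vs DMSO baseline.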

Where “and” joins values, the source holds several entries; their conditions need not be identical. Identical values can stand only once. Results filed as inconclusive are left out. Calls of active or inactive are those of the source. The calls were made as follows, unless noted: active = hit-call score of the fitted dose curve at least 0.9, where 1 is the maximum; inactive = score below 0.9.

Sequence of Bile acid receptor (Homo sapiens) (Q96RI1 whole entry, looked up, the tested form may be a part): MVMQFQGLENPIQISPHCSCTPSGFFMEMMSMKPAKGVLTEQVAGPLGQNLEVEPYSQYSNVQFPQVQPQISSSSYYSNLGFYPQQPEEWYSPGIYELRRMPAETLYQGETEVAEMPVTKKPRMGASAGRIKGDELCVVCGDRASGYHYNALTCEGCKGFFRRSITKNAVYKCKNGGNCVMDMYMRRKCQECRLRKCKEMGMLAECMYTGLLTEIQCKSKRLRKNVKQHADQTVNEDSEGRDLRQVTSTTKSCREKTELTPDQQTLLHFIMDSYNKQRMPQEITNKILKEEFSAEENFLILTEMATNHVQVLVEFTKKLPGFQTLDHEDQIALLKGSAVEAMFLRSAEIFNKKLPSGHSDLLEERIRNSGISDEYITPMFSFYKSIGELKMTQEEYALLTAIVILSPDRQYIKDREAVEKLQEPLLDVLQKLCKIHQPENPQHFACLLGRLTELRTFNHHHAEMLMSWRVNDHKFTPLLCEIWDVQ
Sequence of Myc proto-oncogene protein (Homo sapiens) (P01106 whole entry, looked up): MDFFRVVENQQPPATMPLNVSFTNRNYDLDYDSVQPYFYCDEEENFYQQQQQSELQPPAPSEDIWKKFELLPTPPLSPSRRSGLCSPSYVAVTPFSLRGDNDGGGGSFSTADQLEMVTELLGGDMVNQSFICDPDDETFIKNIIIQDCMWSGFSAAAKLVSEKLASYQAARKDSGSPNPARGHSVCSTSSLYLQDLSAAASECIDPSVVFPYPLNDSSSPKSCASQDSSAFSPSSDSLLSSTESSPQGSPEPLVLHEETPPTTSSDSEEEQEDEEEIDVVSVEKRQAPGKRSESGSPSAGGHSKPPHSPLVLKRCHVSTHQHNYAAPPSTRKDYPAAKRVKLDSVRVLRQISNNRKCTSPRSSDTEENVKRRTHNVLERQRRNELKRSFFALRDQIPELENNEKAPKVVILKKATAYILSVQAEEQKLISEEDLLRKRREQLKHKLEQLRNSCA
Sequence of Cellular tumor antigen p53 (Homo sapiens) (P04637 whole entry, looked up): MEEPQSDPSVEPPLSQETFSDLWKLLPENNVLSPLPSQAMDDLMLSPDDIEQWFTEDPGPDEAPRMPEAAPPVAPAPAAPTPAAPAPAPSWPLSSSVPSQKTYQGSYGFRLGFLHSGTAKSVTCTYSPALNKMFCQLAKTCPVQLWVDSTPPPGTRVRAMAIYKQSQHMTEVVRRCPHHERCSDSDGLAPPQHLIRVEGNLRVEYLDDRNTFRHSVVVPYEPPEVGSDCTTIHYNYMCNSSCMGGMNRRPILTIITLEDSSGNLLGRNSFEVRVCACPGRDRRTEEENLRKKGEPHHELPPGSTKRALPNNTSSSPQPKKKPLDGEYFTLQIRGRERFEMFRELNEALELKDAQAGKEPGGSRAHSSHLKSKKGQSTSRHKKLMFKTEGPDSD
Sequence of Oxysterols receptor LXR-alpha (Homo sapiens) (Q13133 whole entry, looked up, the tested form may be a part): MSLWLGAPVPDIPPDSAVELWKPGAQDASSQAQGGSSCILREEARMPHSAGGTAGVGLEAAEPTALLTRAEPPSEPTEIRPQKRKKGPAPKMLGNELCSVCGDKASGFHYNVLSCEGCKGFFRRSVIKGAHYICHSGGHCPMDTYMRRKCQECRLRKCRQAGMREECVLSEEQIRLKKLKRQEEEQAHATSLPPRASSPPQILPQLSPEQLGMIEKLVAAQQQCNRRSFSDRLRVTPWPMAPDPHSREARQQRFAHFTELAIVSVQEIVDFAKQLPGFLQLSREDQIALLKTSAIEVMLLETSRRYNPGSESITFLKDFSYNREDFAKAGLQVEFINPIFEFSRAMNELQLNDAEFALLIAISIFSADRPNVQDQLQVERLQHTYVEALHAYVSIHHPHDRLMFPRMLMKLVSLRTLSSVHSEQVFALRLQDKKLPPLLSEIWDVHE
Sequence of Transcriptional activator Myb (Homo sapiens) (P10242 whole entry, looked up): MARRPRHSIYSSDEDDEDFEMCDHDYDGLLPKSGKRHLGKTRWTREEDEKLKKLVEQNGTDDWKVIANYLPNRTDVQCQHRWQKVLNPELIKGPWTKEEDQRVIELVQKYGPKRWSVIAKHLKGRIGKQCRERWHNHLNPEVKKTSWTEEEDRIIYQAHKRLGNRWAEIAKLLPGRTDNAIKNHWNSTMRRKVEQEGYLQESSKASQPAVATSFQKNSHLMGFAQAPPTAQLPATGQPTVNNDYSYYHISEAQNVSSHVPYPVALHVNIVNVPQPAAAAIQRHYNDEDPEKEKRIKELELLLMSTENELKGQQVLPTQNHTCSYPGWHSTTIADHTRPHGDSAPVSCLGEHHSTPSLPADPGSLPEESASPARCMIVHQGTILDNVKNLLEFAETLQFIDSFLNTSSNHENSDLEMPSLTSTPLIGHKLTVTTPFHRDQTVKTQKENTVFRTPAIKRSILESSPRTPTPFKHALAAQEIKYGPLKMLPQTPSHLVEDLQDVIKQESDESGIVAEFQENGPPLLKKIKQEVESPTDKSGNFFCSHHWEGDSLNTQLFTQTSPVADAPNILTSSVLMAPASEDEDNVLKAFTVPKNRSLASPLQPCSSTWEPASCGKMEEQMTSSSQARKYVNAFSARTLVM
Sequence of Glucocorticoid receptor (Homo sapiens) (P04150 whole entry, looked up, the tested form may be a part): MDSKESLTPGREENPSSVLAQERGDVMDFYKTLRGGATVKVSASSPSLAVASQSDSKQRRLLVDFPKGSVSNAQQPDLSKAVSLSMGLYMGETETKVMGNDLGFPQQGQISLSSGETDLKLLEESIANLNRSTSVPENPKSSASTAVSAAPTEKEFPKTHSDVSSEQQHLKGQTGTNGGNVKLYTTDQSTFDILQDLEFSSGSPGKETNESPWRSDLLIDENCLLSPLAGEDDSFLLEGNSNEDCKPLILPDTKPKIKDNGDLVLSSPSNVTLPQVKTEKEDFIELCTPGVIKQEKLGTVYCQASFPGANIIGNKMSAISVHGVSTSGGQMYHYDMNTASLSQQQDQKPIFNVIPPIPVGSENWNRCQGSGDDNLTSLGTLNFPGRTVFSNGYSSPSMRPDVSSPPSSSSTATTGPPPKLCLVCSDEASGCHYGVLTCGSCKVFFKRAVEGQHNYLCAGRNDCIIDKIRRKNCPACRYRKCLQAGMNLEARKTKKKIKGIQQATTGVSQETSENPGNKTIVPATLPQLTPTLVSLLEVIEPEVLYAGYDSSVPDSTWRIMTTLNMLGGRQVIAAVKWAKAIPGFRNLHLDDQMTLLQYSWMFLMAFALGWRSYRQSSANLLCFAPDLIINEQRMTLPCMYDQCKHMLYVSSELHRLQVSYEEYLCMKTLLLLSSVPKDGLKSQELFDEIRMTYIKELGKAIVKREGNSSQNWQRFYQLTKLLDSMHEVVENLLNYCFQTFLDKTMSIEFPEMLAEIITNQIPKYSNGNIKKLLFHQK
Sequence of Estrogen-related receptor gamma (Homo sapiens) (P62508 whole entry, looked up, the tested form may be a part): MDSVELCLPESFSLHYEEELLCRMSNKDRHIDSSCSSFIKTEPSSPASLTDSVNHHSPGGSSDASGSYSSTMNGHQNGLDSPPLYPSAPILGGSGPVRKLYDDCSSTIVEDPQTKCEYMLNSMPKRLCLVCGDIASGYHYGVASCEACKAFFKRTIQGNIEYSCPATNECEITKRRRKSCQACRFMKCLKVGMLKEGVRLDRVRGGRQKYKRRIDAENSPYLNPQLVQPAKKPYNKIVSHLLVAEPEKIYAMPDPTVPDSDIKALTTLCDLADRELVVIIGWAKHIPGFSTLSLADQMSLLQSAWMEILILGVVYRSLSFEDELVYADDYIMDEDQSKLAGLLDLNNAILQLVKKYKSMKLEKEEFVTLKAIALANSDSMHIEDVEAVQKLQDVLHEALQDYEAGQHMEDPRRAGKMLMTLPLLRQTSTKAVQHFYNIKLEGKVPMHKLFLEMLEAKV
Sequence of Oxysterols receptor LXR-beta (Homo sapiens) (P55055 whole entry, looked up, the tested form may be a part): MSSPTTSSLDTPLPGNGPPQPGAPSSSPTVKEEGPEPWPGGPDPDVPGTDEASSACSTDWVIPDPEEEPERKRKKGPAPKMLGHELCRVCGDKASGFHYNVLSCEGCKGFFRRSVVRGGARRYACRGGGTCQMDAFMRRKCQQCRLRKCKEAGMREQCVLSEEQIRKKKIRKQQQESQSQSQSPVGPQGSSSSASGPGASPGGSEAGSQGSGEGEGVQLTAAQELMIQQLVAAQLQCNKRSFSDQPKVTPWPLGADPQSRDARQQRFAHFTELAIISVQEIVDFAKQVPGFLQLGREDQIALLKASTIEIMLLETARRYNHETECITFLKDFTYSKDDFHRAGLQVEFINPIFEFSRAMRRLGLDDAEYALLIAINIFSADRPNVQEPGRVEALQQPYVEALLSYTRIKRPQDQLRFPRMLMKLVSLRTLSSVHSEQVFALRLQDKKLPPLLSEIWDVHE
Sequence of Nuclear respiratory factor 1 (Homo sapiens) (Q16656 whole entry, looked up, the tested form may be a part): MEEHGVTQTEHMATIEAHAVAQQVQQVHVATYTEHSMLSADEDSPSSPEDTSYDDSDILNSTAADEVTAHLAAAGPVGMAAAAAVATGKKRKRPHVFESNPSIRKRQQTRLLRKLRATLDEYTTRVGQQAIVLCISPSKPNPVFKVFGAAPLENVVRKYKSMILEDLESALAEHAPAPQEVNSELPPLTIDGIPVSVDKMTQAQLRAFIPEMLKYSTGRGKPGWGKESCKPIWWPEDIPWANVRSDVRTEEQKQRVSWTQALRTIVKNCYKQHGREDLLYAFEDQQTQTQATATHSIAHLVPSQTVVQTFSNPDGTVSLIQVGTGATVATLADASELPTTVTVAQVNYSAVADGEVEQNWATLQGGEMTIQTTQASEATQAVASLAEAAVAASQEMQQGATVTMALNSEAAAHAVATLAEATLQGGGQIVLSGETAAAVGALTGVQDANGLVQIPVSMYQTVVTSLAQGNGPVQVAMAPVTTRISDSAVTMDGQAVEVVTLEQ

In general, AC50 refers to the concentration at which the activity in the assay is half-maximal. With `CCc1ccc(C(=O)NN(C(=O)c2cc(C)cc(C)c2)C(C)(C)C)cc1`, the result in experiment [1], in experiment [2], in experiment [3], in experiment [4], in experiment [5] and in [6] was inactive. Besides, the result in experiment [7], in experiment [8], in experiment [11], in [12] and in experiment [14] was inactive. For the same compound, the AC50 was 9.92 µM (active) in [9], 9.92 µM (active) in [10] and 20 µM (active) in experiment [13].

With `C[C@H]1[C@H](c2ccc(Cl)cc2)SC(=O)N1C(=O)NC1CCCCC1`, the compound was called inactive in [1], in [15], in [16], in [4], in experiment [17] and in experiment [5]. For the same compound, the outcome in experiment [7], in experiment [8], in experiment [12] and in experiment [14] was inactive. Further, the values for the AC50 in experiment [10], in experiment [11] and in experiment [13] were 13.5 µM (active), 13.7 µM (active) and 13.1 µM (active), respectively.

For `OCCOc1ccccc1`, the compound was called inactive in experiment [1], in [2], in [15], in experiment [16], in experiment [18] and in [17]. Besides, the compound was classed as inactive in experiment [5], in [7], in experiment [8], in [10], in [11] and in [12]. Moreover, the outcome in [13] and in [14] was inactive.

In the case of `COP(=S)(OC)Oc1ccc([N+](=O)[O-])cc1`, the compound was classed as inactive in experiment [19], in experiment [15], in experiment [16], in [4], in [18] and in [17]. Also, the call in [5], in experiment [7], in [8], in experiment [9], in experiment [10] and in experiment [11] was inactive. Besides, the call in experiment [12] and in [14] was inactive. For the same compound, the AC50 in experiment [13] was 33.1 µM (active).

As for `CCS(=O)(=O)c1cccnc1S(=O)(=O)NC(=O)Nc1nc(OC)cc(OC)n1`, the result in experiment [1], in experiment [2], in experiment [3], in experiment [16], in experiment [4] and in experiment [18] was inactive. Also, the outcome in experiment [17], in experiment [5], in experiment [7], in experiment [8], in experiment [9] and in experiment [11] was inactive. Moreover, the outcome in experiment [12], in experiment [13] and in experiment [14] was inactive. Further, the AC50 in [10] is 17.6 µM (active) and 19.1 µM (active).

`CCN(CC)C(=O)SCc1ccc(Cl)cc1`: the result in [1], in experiment [2], in experiment [3], in [15], in [16] and in [18] was inactive. For the same compound, the compound was classed as inactive in [17], in [5], in experiment [6], in experiment [7], in experiment [8] and in experiment [9]. The compound was classed as inactive in experiment [12], in [13] and in experiment [14]. Besides, the AC50 in experiment [10] is 6.08 µM (active); in experiment [11] it was 25 µM (active).

Regarding `O=C(Nc1ccccc1)Nc1cnns1`, the result in [1], in experiment [2], in experiment [3], in experiment [15], in experiment [16] and in experiment [18] was inactive. Also, the compound was classed as inactive in experiment [17], in [6], in experiment [8], in experiment [9], in experiment [12] and in experiment [13]. For the same compound, the outcome in experiment [14] was inactive. Further, the AC50 in experiment [5] is 78.3 µM (active); in [7], 80.9 µM (active); in experiment [10] it was 50 µM (active); in experiment [11], 71.8 µM (active).
